From PubChem BioAssay (NCI)
Compounds without any hit were thinned out: in the full panel of roughly 83,000, 20% have a hit.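 For each line, cells grew in 96-well plates with the test compound present at a single concentration for 48 hours.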 A number with no mark means an inactive call. The source made the active and inactive calls. How the source made its calls: active means growth percent below 10; inactive means the rest.

What was measured:
Test in all cases: NCI-60 one-dose screen, 48 h (100 = growth as untreated, 0 = no growth, -100 = all killed)
Settings in all cases: 10 µM unless noted
[1] = test system: SR leukemia
[2] = test system: RPMI-8226 leukemia
[3] = test system: OVCAR-8 ovarian
[4] = test system: OVCAR-5 ovarian
[5] = test system: OVCAR-4 ovarian
[6] = test system: SK-OV-3 ovarian
[7] = test system: IGROV1 ovarian
[8] = test system: OVCAR-3 ovarian
[9] = test system: HS 578T breast
[10] = test system: NCI/ADR-RES ovarian

## O=C(CCCCl)NNc1nccc(Nc2ccc(S(=O)(=O)Nc3ccncc3)cc2)n1
[1]
  growth: 95%
[2]
  growth: 104%
[3]
  growth: 106%
[4]
  growth: 103%
[5]
  growth: 101%
[6]
  growth: 101%
[7]
  growth: 101%
[8]
  growth: 104%
[9]
  growth: 112%
[10]
  growth: 99.8%

## c1ccc(CNc2ccc3nc(CCC4CCCCC4)[nH]c3c2)cc1
[1]
  growth: 80.8%
[2]
  growth: 47.9%
[3]
  growth: 72.3%
[4]
  growth: 63.4%
[5]
  growth: 47.5%
[6]
  growth: 86.8%
[7]
  growth: 53.5%
[8]
  growth: 63.9%
[9]
  growth: 80.9%
[10]
  growth: 61.8%

## COC(=O)/C(CCC=C(C)C)=C1\[C@@H](OC(C)=O)C[C@@]2(C)[C@H]1CC(=O)[C@H]1[C@@]3(C)CCC(N4CCCC4)[C@@H](C)[C@@H]3CC[C@@]12C (stereo not given in full)
[1]
  growth: 56.3%
[2]
  growth: 85.5%
[3]
  growth: 95.7%
[4]
  growth: 96.9%
[5]
  growth: 97.5%
[6]
  growth: 108%
[7]
  growth: 102%
[8]
  growth: 99.1%
[9]
  growth: 89.1%
[10]
  growth: 99.3%

## CC1(C)CC[C@]2(C(=O)O)CC[C@]3(C)C(=CC[C@@H]4[C@@]5(C)C[C@@H](Cc6cn([C@@H]7O[C@H](CO)[C@@H](O)[C@H](O)[C@H]7O)nn6)[C@H](O)C(C)(C)[C@@H]5CC[C@]43C)[C@@H]2C1
[1]
  growth: 94.7%
[2]
  growth: 103%
[3]
  growth: 98.7%
[4]
  growth: 102%
[5]
  growth: 96.6%
[6]
  growth: 89%
[7]
  growth: 108%
[8]
  growth: 104%
[9]
  growth: 96.8%
[10]
  growth: 105%

## Cc1ccc(Nc2nc(-c3ccc(F)cc3)c(C#N)c(=O)n2C)cc1
[1]
  growth: 62.3%
[2]
  growth: 89.4%
[3]
  growth: 67.3%
[4]
  growth: 63.4%
[5]
  growth: 51%
[6]
  growth: 60.1%
[7]
  growth: 67.5%
[8]
  growth: 61.5%
[9]
  growth: 44.8%
[10]
  growth: 76.2%

## Nc1n[nH]c2ccc([C@@H]3Nc4cc5[nH]ncc5cc4[C@H]4C5CCC(C5)[C@@H]34)cc12 (stereo not given in full)
[1]
  growth: 20%
[2]
  growth: 5.15% (active)
[3]
  growth: 29.7%
[4]
  growth: 31.2%
[5]
  growth: 43.3%
[6]
  growth: 52.8%
[7]
  growth: 22.7%
[8]
  growth: -27.6% (active)
[9]
  growth: 32%
[10]
  growth: 21.6%

## CC[C@H](Nc1nc(N)nc(C)c1C#N)c1nc2cccc(NCCCCCC(=O)NO)c2c(=O)n1-c1ccccc1
[1]
  growth: 67.9%
[2]
  growth: 62%
[3]
  growth: 68.5%
[4]
  growth: 44.2%
[5]
  growth: 76.1%
[6]
  growth: 53.1%
[7]
  growth: 9.52% (active)
[8]
  growth: 40.8%
[9]
  growth: 13.2%
[10]
  growth: 96.2%

## CCCCCSB(SCCCCC)c1ccccc1
[1]
  growth: 98.5%
[2]
  growth: 100%
[3]
  growth: 97%
[4]
  growth: 101%
[5]
  growth: 100%
[6]
  growth: 104%
[7]
  growth: 97.1%
[8]
  growth: 109%
[9]
  growth: 109%
[10]
  growth: 98.4%

## O=C1/C(=C/c2ccc(C(F)(F)F)cc2)COc2ccc(O)c(O)c21
[1]
  growth: 3.77% (active)
[2]
  growth: -13.8% (active)
[3]
  growth: 9.3% (active)
[4]
  growth: -34.1% (active)
[5]
  growth: 24.8%
[6]
  growth: 81.6%
[7]
  growth: -49.6% (active)
[8]
  growth: -84.6% (active)
[9]
  growth: 10.4%
[10]
  growth: -11.6% (active)

## N=C(N)SCc1cccc2c(CSC(=N)N)cccc12
[1]
  growth: 92.9%
[2]
  growth: 107%
[3]
  growth: 102%
[4]
  growth: 92.4%
[5]
  growth: 116%
[6]
  growth: 113%
[7]
  growth: 99.2%
[8]
  growth: 102%
[9]
  growth: 100%
[10]
  growth: 105%

## CCNCc1ccc(O)c2ncccc12
[1]
  growth: 19%
[2]
  growth: 24.2%
[3]
  growth: 23%
[4]
  growth: 64.7%
[5]
  growth: 17.8%
[6]
  growth: 27.9%
[7]
  growth: 46%
[8]
  growth: 37.7%
[9]
  growth: 39.9%
[10]
  growth: 27.3%

## CC(O)c1ncc(/C=C2\SC(=S)N(Cc3ccccc3)C2=O)s1 (stereo not given)
[1]
  growth: 82.4%
[2]
  growth: 52.3%
[3]
  growth: 102%
[4]
  growth: 98.6%
[5]
  growth: 85.1%
[6]
  growth: 96.6%
[7]
  growth: 100%
[8]
  growth: 97.2%
[9]
  growth: 109%
[10]
  growth: 99.5%

## Cc1ccc(N=Nc2c(N)nn(-c3ccccc3)c2N)cc1
[1]
  growth: -16.6% (active)
[2]
  growth: -1.12% (active)
[3]
  growth: 41.6%
[4]
  growth: 55.3%
[5]
  growth: 75%
[6]
  growth: 37.2%
[7]
  growth: 48.3%
[8]
  growth: 0.588% (active)
[9]
  growth: 36.1%
[10]
  growth: -5.12% (active)
